Reference: PubChem BioAssay

These compounds were tested on glycogen synthase kinase-3 (GSK3A per assay name; protocol says GSK3B) (assay: GSK3 binders on small-molecule microarrays, primary screen, biochemical, small-molecule microarray, 635 nm fluorescence, GSK3A (AID 1103; also: the record names both GSK3A and GSK3B)). Settings: small-molecule microarray binding, fluorescence 635 nm; higher = more signal.

Compared with `CC#CCOCCC=C1c2ccccc2[C@@H](OC)[C@@H]1C`, `CC(C)=CCCC(C)=CCON=C1C[C@@H](O)[C@@H](O)[C@@H]2[C@@H]3C(=O)N(c4cccc(Oc5ccccc5)c4)C(=O)[C@@H]3CC[C@H]12` is higher in composite z-score: -0.406 for the first, 0.286 for the second.

Compared with `C#CCCCON=C1C[C@@H](O)[C@@H](O)[C@@H]2[C@@H]3C(=O)N(C[C@@H]4CCCO4)C(=O)[C@@H]3CC[C@H]12`, `CC(C)CON=C1C[C@@H](O)[C@@H](O)[C@@H]2[C@@H]3C(=O)N(C(C)(C)C)C(=O)[C@@H]3CC[C@@H]12` is higher in composite z-score: 0.444 for the first, 1.25 for the second.

First: O=C1[C@H]2[C@H]3[C@H](O)[C@H](O)CC(=NO[C@@H]4O[C@H](CO)[C@@H](O)[C@H](O)[C@H]4O)[C@H]3CC[C@H]2C(=O)N1c1ccc(F)cc1F
Second: CCCNC(=O)OC[C@H]1O[C@H](CCON=C2C[C@@H](O)[C@@H](O)[C@@H]3[C@@H]4C(=O)N(CC)C(=O)[C@@H]4CC[C@@H]23)C=C[C@@H]1Oc1ccc(OC)cc1
The composite z-score of the first is lower: -0.444 for the first, 1.05 for the second.

Compared with `COc1ccc(OC[C@@H](CO)OC)cc1`, `COc1ccc(OC[C@H]2CN3[C@@H](CC[C@@H](C)[C@@H]3c3ccc(Br)cc3)C(=O)O2)cc1` is lower in composite z-score: 0.405 for the first, 0.16 for the second.

Going from `Cc1ccc(S(=O)(=O)N[C@@H]2COC(=O)CC=C[C@@H](C)[C@H](NS(=O)(=O)c3ccc(C)cc3)COC(=O)[C@H](C)NC(=O)CC=C[C@H]2C)cc1` to `CCOC(=O)[C@H](CC(C)C)NC(=O)CCC1CC(OC(=O)NCc2ccc3c(c2)OCO3)CC2(CCCC(COC(=O)NCCC(C)C)O2)O1` (some centres not stated), the composite z-score falls from -0.0951 to -0.322.

`CCOC(=O)CCN1C(=O)[C@H]2[C@H]3[C@H](O)[C@H](O)CC(=O)[C@@H]3CC[C@H]2C1=O` showed a composite z-score of 0.917.

The compounds below were run against Epidermal growth factor receptor (Homo sapiens) (UniProt P00533) (assay: EGFR binders on small-molecule microarrays, primary screen, biochemical, small-molecule microarray, 635 nm fluorescence (AID 1104;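 also: score merges 667 nm emission intensity with spot signal to noise over triplicate slides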)). Settings: EGFR binding, higher = more signal.
Sequence of Epidermal growth factor receptor (Homo sapiens) (P00533 whole entry, looked up): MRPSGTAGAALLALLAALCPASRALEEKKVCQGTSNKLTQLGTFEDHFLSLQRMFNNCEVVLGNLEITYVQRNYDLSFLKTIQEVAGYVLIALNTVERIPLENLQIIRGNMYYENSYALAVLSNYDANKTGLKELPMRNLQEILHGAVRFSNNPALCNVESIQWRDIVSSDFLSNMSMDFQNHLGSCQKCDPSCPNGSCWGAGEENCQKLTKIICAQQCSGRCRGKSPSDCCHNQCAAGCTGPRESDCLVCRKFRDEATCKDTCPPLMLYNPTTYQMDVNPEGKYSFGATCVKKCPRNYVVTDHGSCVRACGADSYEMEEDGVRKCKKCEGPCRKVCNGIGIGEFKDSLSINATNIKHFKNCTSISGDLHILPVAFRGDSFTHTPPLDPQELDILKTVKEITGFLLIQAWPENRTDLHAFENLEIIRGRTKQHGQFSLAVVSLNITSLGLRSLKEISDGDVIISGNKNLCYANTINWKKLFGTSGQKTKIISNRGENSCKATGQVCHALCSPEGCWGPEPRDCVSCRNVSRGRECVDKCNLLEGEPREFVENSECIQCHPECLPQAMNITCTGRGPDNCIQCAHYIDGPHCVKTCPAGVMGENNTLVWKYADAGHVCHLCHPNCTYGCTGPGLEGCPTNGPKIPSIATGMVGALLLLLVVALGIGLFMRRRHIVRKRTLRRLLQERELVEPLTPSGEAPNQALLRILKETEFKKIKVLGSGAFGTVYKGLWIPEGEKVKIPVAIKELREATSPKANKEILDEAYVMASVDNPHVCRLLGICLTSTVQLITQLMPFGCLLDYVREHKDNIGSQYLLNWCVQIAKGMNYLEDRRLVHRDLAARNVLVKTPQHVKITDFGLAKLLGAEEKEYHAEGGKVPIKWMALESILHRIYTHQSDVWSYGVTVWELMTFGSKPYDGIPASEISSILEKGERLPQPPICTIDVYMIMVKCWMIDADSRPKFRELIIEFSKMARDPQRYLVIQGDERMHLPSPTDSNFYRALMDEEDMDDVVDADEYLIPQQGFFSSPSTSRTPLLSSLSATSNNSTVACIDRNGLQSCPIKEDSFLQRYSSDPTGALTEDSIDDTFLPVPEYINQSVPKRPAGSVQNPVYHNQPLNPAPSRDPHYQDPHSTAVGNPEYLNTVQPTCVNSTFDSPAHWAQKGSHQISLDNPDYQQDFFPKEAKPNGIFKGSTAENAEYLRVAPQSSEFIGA

Going from `O=C1C[C@@H](O)[C@@H](O)[C@@H]2[C@@H]3C(=O)N(c4ccc(F)cc4F)C(=O)[C@@H]3CC[C@H]12` to `CC(C)CON=C1C[C@@H](O)[C@@H](O)[C@@H]2[C@@H]3C(=O)N(c4ccc(F)cc4F)C(=O)[C@@H]3CC[C@@H]12`, the composite z-score falls from 0.394 to 0.321.

First: Cc1cc(C)c(-c2cc([C@H](C)ON=C[C@@H](C)[C@H](OCc3ccccc3)C(C)C)on2)c(C)c1
Second: CC(CCC(=O)OC[C@H]1O[C@H](C#Cc2ccccc2)C=C[C@@H]1Oc1ccc(C)cc1)=NOC[C@@H](C)[C@H](OCc1ccccc1)C(C)C
The composite z-score of the first is higher: -0.101 for the first, -1.05 for the second.

First: CCN1C(=O)[C@H]2[C@H]3[C@H](O)[C@H](O)CC(=NOCC=C(C)CCC=C(C)C)[C@@H]3CC[C@H]2C1=O
Second: CC(C)=CCCC(C)=CCON=C1C[C@@H](O)[C@@H](O)[C@@H]2[C@@H]3C(=O)N(c4cccc(Oc5ccccc5)c4)C(=O)[C@@H]3CC[C@H]12
The composite z-score of the first is higher: 1.53 for the first, 0.348 for the second.

First: CCOC(=O)CCN1C(=O)[C@H]2[C@H]3[C@H](O)[C@H](O)CC(=NO[C@@H]4O[C@H](CO)[C@@H](O)[C@H](O)[C@H]4O)[C@H]3CC[C@H]2C1=O
Second: O=C1[C@H]2[C@H]3[C@H](O)[C@H](O)CC(=NO[C@@H]4O[C@H](CO)[C@@H](O)[C@H](O)[C@H]4O)[C@H]3CC[C@H]2C(=O)N1c1ccc(F)cc1F
The composite z-score of the first is higher: 0.563 for the first, 0.172 for the second.

First: CC1(C)O[C@H]2OC([C@H](O)CON3C(=O)c4ccccc4C3=O)[C@H](O)[C@H]2O1 (some centres not stated)
Second: CC(C)(C)N1C(=O)[C@H]2[C@H]3[C@H](O)[C@H](O)CC(=NOC[C@@H](O)COCc4ccco4)[C@@H]3CC[C@H]2C1=O
The composite z-score of the first is higher: 0.237 for the first, -0.144 for the second.

First: CC(CCN1CCc2nc(-c3ccccc3)c(-c3ccccc3)cc2C1)=NO[C@H](C)c1cn([C@H](CO)Cc2ccccc2)nn1
Second: CN1CCc2nc(-c3ccccc3)c(-c3ccccc3)cc2C1
The composite z-score of the first is lower: -0.0273 for the first, 0.134 for the second.

Going from `CON=C(C)CCN1CCCc2nc(C)c(C)cc21` to `CC(C)=NOC(C)CN1CCCc2nc(C)c(C)cc21` (configuration not stated), the composite z-score rises from 0.695 to 0.697.

Going from `CC(=O)OC[C@H]1O[C@@H](ON=C(C)CCC(=O)OC[C@H]2O[C@H](C#Cc3ccccc3)C=C[C@@H]2Oc2ccc(C)cc2)[C@H](OC(C)=O)[C@@H](OC(C)=O)[C@@H]1OC(C)=O` to `CC(=O)OC[C@H]1O[C@@H](ON=C(C)C)[C@H](OC(C)=O)[C@@H](OC(C)=O)[C@@H]1OC(C)=O`, the composite z-score falls from 0.603 to -0.246.

Compared with `CCN1C(=O)[C@H]2[C@H]3[C@H](O)[C@H](O)CC(=NO[C@H](C)c4cn([C@H](CO)Cc5ccccc5)nn4)[C@@H]3CC[C@H]2C1=O`, `CCCNC(=O)OC[C@H]1O[C@H](CCON=C2C[C@@H](O)[C@@H](O)[C@@H]3[C@@H]4C(=O)N(CC)C(=O)[C@@H]4CC[C@@H]23)C=C[C@@H]1Oc1ccc(OC)cc1` is higher in composite z-score: 0.587 for the first, 0.611 for the second.

First: C=C(C)C(=O)OC[C@H]1CN2[C@@H](CC[C@@H](C)[C@@H]2c2ccc(Br)cc2)C(=O)O1
Second: COc1ccc(OC[C@H]2CN3[C@@H](CC[C@@H](C)[C@@H]3c3ccc(Br)cc3)C(=O)O2)cc1
The composite z-score of the first is lower: 0.135 for the first, 0.204 for the second.

First: CC(CCN1CCCc2nc(C)c(C)cc21)=NOC[C@@H](O)COCc1ccco1
Second: CC(=O)OC[C@H]1O[C@H](CC=NOC[C@@H](O)COCc2ccco2)C=C[C@@H]1OC(C)=O
The composite z-score of the first is higher: 1.76 for the first, 1.58 for the second.

First: O=C1C=C[C@@H](O)[C@@H]2[C@@H]3C(=O)N(Cc4ccc5c(c4)OCO5)C(=O)[C@@H]3CC[C@@H]12
Second: CCOC(=O)CCN1C(=O)[C@H]2[C@H]3[C@H](O)[C@H](O)CC(=O)[C@@H]3CC[C@H]2C1=O
The composite z-score of the first is lower: 0.523 for the first, 0.591 for the second.

Compared with `C=CC[C@@H]1C=CC(ON=C(C)C)[C@@H](CO)O1` (some centres not stated), `COc1ccc(OC[C@@H](CO)OC)cc1` is higher in composite z-score: 0.0691 for the first, 0.202 for the second.

First: CCC1=NOC(CCC2CC(OC(=O)NCc3cccc4c3OCO4)CC3(CCCC(COC(=O)NCCc4ccc(Cl)cc4)O3)O2)C1 (configuration not stated)
Second: COC(=O)[C@H](C)NC(=O)CCC1CC(OC(=O)NCCc2ccc(F)cc2)CC2(CCCC(COC(=O)NCC3CCCCC3)O2)O1 (some centres not stated)
The composite z-score of the first is lower: -0.0917 for the first, 0.501 for the second.

First: C#CCCCON=C1C[C@@H](O)[C@@H](O)[C@@H]2[C@@H]3C(=O)N(C4CCCCC4)C(=O)[C@@H]3CC[C@@H]12
Second: C#CCCCON=C1C[C@@H](O)[C@@H](O)[C@@H]2[C@@H]3C(=O)N(C[C@@H]4CCCO4)C(=O)[C@@H]3CC[C@H]12
The composite z-score of the first is lower: 0.336 for the first, 0.451 for the second.

Compared with `CCOC(=O)[C@H](Cc1ccccc1)NC(=O)CCC1CC(OC(=O)NCc2cccc3ccccc23)CC2(CCCC(COC(=O)NCC3CCCCC3)O2)O1` (some centres not stated), `CCOC(=O)[C@H](CC(C)C)NC(=O)CCC1CC(OC(=O)NCc2ccc3c(c2)OCO3)CC2(CCCC(COC(=O)NCCC(C)C)O2)O1` (some centres not stated) is lower in composite z-score: 0.604 for the first, 0.0946 for the second.

First: O=C1C[C@H](c2ccccc2)[C@H](c2ccc(Br)cc2)O1
Second: Cc1ccc(S(=O)(=O)N[C@@H]2COC(=O)CC=C[C@@H](C)[C@H](NS(=O)(=O)c3ccc(C)cc3)COC(=O)[C@H](C)NC(=O)CC=C[C@H]2C)cc1
The composite z-score of the first is higher: 0.127 for the first, 0.0994 for the second.

First: CC#CCOCCC=C1c2ccccc2[C@@H](OC)[C@@H]1C
Second: CC(C)CON=C1C[C@@H](O)[C@@H](O)[C@@H]2[C@@H]3C(=O)N(C(C)(C)C)C(=O)[C@@H]3CC[C@@H]12
The composite z-score of the first is lower: 0.0594 for the first, 0.85 for the second.
